Results from ChEMBL document CHEMBL1961873, “Compounds: GSK PKIS; Assays: Nanosyn kinase panel” (2012).

Target: Cyclin-dependent kinase 2 (Homo sapiens) (UniProt P24941);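 also: mean inhibition measured against the CDK2/cyclin E complex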
Settings: at 1 µM

| SMILES | inhibition |
| --- | --- |
| COc1cc(/C=N/Nc2ncnc3[nH]ncc23)ccc1O | 13.9% |
| COc1cc(Nc2nccc(Nc3ccc4c(C)n[nH]c4c3)n2)cc(OC)c1OC | 6.07% |
| COc1cc2c(cc1Nc1nc(Nc3ccsc3C(N)=O)c3cc[nH]c3n1)N(C(=O)CN(C)C)CCC2(C)C | 10.2% |
| CCn1c(-c2nonc2N)nc2c(C#CC(C)(C)O)nc(OC[C@H](N)c3ccccc3)cc21 | 2.97% |
| COC(=O)Nc1nc2ccc(S(=O)(=O)c3ccc(NC(=O)Nc4cc(C(F)(F)F)ccc4F)cc3)cc2[nH]1 | 3.85% |
| N#Cc1c(NC(=O)c2ccc(F)cc2)sc2c1CCCC2 | 1.03% |
| CCn1c(-c2nonc2N)nc2c(C#CC(C)(C)O)ncc(OC3CCNCC3)c21 | 3.09% |
| CCn1c(-c2nonc2N)nc2cnc(Oc3cccc(NC(=O)c4ccc(N(C)C)cc4)c3)cc21 | 2.7% |
| Fc1cccc(COc2ccc(Nc3ncnc4sc(-c5ccco5)cc34)cc2Cl)c1 | 6.69% |
| O=S(=O)(CCNCc1ccc(-c2ccc3ncnc(Nc4ccc(OCc5cccc(F)c5)c(Cl)c4)c3c2)o1)c1ccccc1 | 5.45% |
| COc1cccc(-n2ncc3c(N/N=C/c4ccc(F)cc4)ncnc32)c1 | 15.5% |
| NC(=O)c1sc(-n2cnc3ccc(C(F)(F)F)cc32)cc1OCc1ccccc1Br | 3.25% |
| NS(=O)(=O)c1ccc(N/N=C2\C(=O)Nc3ccc4ncccc4c32)cc1 | 84.3% |
| c1ccc(-c2nc3n(c2-c2ccc4c(c2)OCO4)CCC3)nc1 | 3.84% |
| CCNC(=O)O[C@H]1CN[C@H](C#Cc2cc3ncnc(Nc4ccc(OCc5cccc(F)c5)c(Cl)c4)c3s2)C1 | 3.62% |
| COc1ccc(-c2cc(-c3c[nH]nc3-c3ccccn3)ccn2)cc1 | 5.82% |
| Nc1nc(-c2cccc(Cl)c2)c(-c2ccc3ncccc3n2)s1 | 4.47% |

| SMILES | inhibition |
| --- | --- |
| Clc1ccc(-c2nn3ncccc3c2-c2ccnc(Nc3ccccc3)n2)cc1 | 2.48% |
| CCN1CCC(CC(=O)Nc2n[nH]c3nnc(-c4cccc(F)c4F)cc23)CC1 | 7.61% |
| CN1CCC(n2cnc(-c3ccc(F)cc3)c2-c2ccnc(N)n2)CC1 | 2.89% |
| CNC(=O)c1cncc(/C=C/c2ccccc2Cl)c1 | 0.52% |
| CC(C)COC(=O)c1ccc2c(c1)/C(=C/Nc1ccc(S(N)(=O)=O)cc1)C(=O)N2 | 82.7% |
| CCN(CC)S(=O)(=O)c1ccc(OC)c(Nc2ncc(-c3ccccc3)o2)c1 | 3.61% |
| COc1ccc(-c2oc3ncnc(N)c3c2-c2ccc(NC(=O)Nc3cc(C(F)(F)F)ccc3F)cc2)cc1 | 28.8% |
| COc1ccc(CNC(=O)c2ccc(-c3cc(-c4nnc(C)o4)ccc3C)cc2)cc1 | 3.08% |
| CC(C)(CO)CNC(=O)c1ccc2c(c1)/C(=N/Nc1ccc(S(N)(=O)=O)cc1)C(=O)N2 | 81.2% |
| Cc1cccc2c1NC(=O)/C2=N\Nc1ccc(S(N)(=O)=O)cc1 | 3.99% |
| Cc1ccc2c(-c3ccnc(Nc4ccccc4)n3)c(-c3ccc(F)cc3)nn2n1 | 5.57% |
| CNC(=O)c1cccc(C#Cc2cncnc2Nc2ccc(OCc3cccc(F)c3)c(Cl)c2)c1 | 4.27% |
| c1cc(-c2cnn3nc(N4CCOCC4)ccc23)nc(NC2CC2)n1 | 43.2% |
| FC(F)(F)c1cccc(-c2nn3ncccc3c2-c2ccnc(Nc3ccc4c(c3)OCCO4)n2)c1 | 4.5% |
| CC1=C(C(=O)Nc2cc(Cl)c3[nH]ncc3c2)C(c2ccc(C(F)(F)F)cc2)CC(=O)N1 (stereo not drawn) | 7.57% |
| COc1cc(N2CCN(C(C)C)CC2)ccc1Nc1nc(Nc2ccc(F)cc2C(N)=O)c2cc[nH]c2n1 | 0.42% |
| O=C(Nc1n[nH]c2cc(-c3ccc(F)cc3)ccc12)C1CC1 | 6.81% |

Target: CDK3/Cyclin E (Homo sapiens) (UniProt P24864+Q00526);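 also: reported percentages are mean inhibition values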
Settings: at 0.1 µM

Sequence of CDK3/Cyclin E (Homo sapiens) (P24864 whole entry, looked up): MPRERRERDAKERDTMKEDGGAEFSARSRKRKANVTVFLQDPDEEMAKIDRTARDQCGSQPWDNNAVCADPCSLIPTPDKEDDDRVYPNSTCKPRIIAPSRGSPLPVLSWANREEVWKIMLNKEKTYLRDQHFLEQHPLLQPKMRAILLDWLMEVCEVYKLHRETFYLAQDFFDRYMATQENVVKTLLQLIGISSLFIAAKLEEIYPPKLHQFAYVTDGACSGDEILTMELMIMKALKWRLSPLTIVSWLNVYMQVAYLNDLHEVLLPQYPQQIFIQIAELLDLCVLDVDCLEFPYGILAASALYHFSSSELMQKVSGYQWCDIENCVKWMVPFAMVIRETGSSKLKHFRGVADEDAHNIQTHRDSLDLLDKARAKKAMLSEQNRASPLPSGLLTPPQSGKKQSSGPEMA
Sequence of CDK3/Cyclin E (Homo sapiens) (Q00526 whole entry, looked up): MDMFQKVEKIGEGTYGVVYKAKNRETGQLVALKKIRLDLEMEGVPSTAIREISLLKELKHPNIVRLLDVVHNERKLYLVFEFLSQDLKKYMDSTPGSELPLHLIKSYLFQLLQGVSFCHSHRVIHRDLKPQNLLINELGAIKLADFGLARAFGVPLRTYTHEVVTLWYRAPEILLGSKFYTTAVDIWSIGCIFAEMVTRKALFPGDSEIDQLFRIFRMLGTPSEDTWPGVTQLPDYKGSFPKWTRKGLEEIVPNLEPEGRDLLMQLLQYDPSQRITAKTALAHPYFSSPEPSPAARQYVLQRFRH

| SMILES | inhibition |
| --- | --- |
| COc1cc(/C=N/Nc2ncnc3[nH]ncc23)ccc1O | 1.56% |
| COc1cc(Nc2nccc(Nc3ccc4c(C)n[nH]c4c3)n2)cc(OC)c1OC | 1.75% |
| COc1cc2c(cc1Nc1nc(Nc3ccsc3C(N)=O)c3cc[nH]c3n1)N(C(=O)CN(C)C)CCC2(C)C | 8.96% |
| CCn1c(-c2nonc2N)nc2c(C#CC(C)(C)O)nc(OC[C@H](N)c3ccccc3)cc21 | -2.75% |
| COC(=O)Nc1nc2ccc(S(=O)(=O)c3ccc(NC(=O)Nc4cc(C(F)(F)F)ccc4F)cc3)cc2[nH]1 | 3.5% |
| N#Cc1c(NC(=O)c2ccc(F)cc2)sc2c1CCCC2 | 0.87% |
| CCn1c(-c2nonc2N)nc2c(C#CC(C)(C)O)ncc(OC3CCNCC3)c21 | -1.98% |
| CCn1c(-c2nonc2N)nc2cnc(Oc3cccc(NC(=O)c4ccc(N(C)C)cc4)c3)cc21 | -1.33% |
| Fc1cccc(COc2ccc(Nc3ncnc4sc(-c5ccco5)cc34)cc2Cl)c1 | -0.59% |
| O=S(=O)(CCNCc1ccc(-c2ccc3ncnc(Nc4ccc(OCc5cccc(F)c5)c(Cl)c4)c3c2)o1)c1ccccc1 | 0.01% |
| COc1cccc(-n2ncc3c(N/N=C/c4ccc(F)cc4)ncnc32)c1 | 3.62% |
| NC(=O)c1sc(-n2cnc3ccc(C(F)(F)F)cc32)cc1OCc1ccccc1Br | 1.2% |
| NS(=O)(=O)c1ccc(N/N=C2\C(=O)Nc3ccc4ncccc4c32)cc1 | 79.7% |
| c1ccc(-c2nc3n(c2-c2ccc4c(c2)OCO4)CCC3)nc1 | 2.37% |
| CCNC(=O)O[C@H]1CN[C@H](C#Cc2cc3ncnc(Nc4ccc(OCc5cccc(F)c5)c(Cl)c4)c3s2)C1 | 1.08% |
| COc1ccc(-c2cc(-c3c[nH]nc3-c3ccccn3)ccn2)cc1 | 2.59% |
| Nc1nc(-c2cccc(Cl)c2)c(-c2ccc3ncccc3n2)s1 | 2.24% |

| SMILES | inhibition |
| --- | --- |
| Clc1ccc(-c2nn3ncccc3c2-c2ccnc(Nc3ccccc3)n2)cc1 | 1.03% |
| CCN1CCC(CC(=O)Nc2n[nH]c3nnc(-c4cccc(F)c4F)cc23)CC1 | 0.16% |
| CN1CCC(n2cnc(-c3ccc(F)cc3)c2-c2ccnc(N)n2)CC1 | 1.57% |
| CNC(=O)c1cncc(/C=C/c2ccccc2Cl)c1 | 0.31% |
| CC(C)COC(=O)c1ccc2c(c1)/C(=C/Nc1ccc(S(N)(=O)=O)cc1)C(=O)N2 | 43.8% |
| CCN(CC)S(=O)(=O)c1ccc(OC)c(Nc2ncc(-c3ccccc3)o2)c1 | 1.42% |
| COc1ccc(-c2oc3ncnc(N)c3c2-c2ccc(NC(=O)Nc3cc(C(F)(F)F)ccc3F)cc2)cc1 | 4.83% |
| COc1ccc(CNC(=O)c2ccc(-c3cc(-c4nnc(C)o4)ccc3C)cc2)cc1 | 3.23% |
| CC(C)(CO)CNC(=O)c1ccc2c(c1)/C(=N/Nc1ccc(S(N)(=O)=O)cc1)C(=O)N2 | 48.5% |
| Cc1cccc2c1NC(=O)/C2=N\Nc1ccc(S(N)(=O)=O)cc1 | 2.34% |
| Cc1ccc2c(-c3ccnc(Nc4ccccc4)n3)c(-c3ccc(F)cc3)nn2n1 | 2.45% |
| CNC(=O)c1cccc(C#Cc2cncnc2Nc2ccc(OCc3cccc(F)c3)c(Cl)c2)c1 | 2.79% |
| c1cc(-c2cnn3nc(N4CCOCC4)ccc23)nc(NC2CC2)n1 | 2.41% |
| FC(F)(F)c1cccc(-c2nn3ncccc3c2-c2ccnc(Nc3ccc4c(c3)OCCO4)n2)c1 | 1.7% |
| CC1=C(C(=O)Nc2cc(Cl)c3[nH]ncc3c2)C(c2ccc(C(F)(F)F)cc2)CC(=O)N1 (stereo not drawn) | 2.08% |
| COc1cc(N2CCN(C(C)C)CC2)ccc1Nc1nc(Nc2ccc(F)cc2C(N)=O)c2cc[nH]c2n1 | -2.54% |
| O=C(Nc1n[nH]c2cc(-c3ccc(F)cc3)ccc12)C1CC1 | 2.18% |
